Molecules are shown by their SMILES. The campaign covered roughly 3,600 compounds. About 900 (25%) were called active. How the calls were made is not given here. A selection follows. Measured potencies and affinities stand elsewhere.

The source of these data is PubChem BioAssay AID1117361 (Southern Research Institute, 2015).

The target in the assay is Protein Tat (Human immunodeficiency virus type 1 group M subtype B (isolate HXB2)) (UniProt P04608). In words: HIV-1 Tat–TAR interaction blockers – biochemical, fluorescence polarization, FAM-labeled TAR RNA, counter-screen for Vif-APOBEC3G degradation inhibitor project, dose response (AID 1117361). Particulars: Tat-TAR RNA binding; series mostly up to 100 µM. On the technique in general: Polarisation of emitted light reports the rotation of a fluorescent probe.
In the case of `CCc1ccc(N2C(=O)Cc3c2nc(N)c(C#N)c3N)cc1`, the result was inactive.
With `CCOC(=O)Cn1nc(-c2ccccc2)c2cnc3ccc(C)cc3c21` the entry was “inactive”; with `O=C1CC(c2c(F)cccc2Cl)C2=C(COC2=O)N1` (stereo unspecified), “inactive”; with `COc1cccc(CC(=O)N2CCCC(CO)(Cc3ccc(F)cc3F)C2)c1` (stereo unspecified), “inactive”.
For `Cc1ccc(C(=O)COC(=O)CNC(=O)C(c2ccccc2)c2ccccc2)cc1[N+](=O)[O-]`, the result was inactive.
`C=CCn1c(SCC(=O)c2c(N)n(C)c(=O)n(C)c2=O)nnc1-c1ccccc1F`: the compound was called inactive.
Consider `O=c1c2c(-c3ccco3)csc2nc(SCc2cn3cccnc3n2)n1-c1ccccc1`, for which the call was inactive.
The value for `N#CCOC(=O)c1sccc1-n1cccc1` was “inactive”.
Turning to `O=C(CSc1nnc(-c2ccc(F)cc2)o1)Nc1ccc(S(=O)(=O)N2CCCC2)cc1`, the compound was classed as inactive.
For the compound `Cc1ccc(C(=O)Nc2cccc(C(=O)O)c2)cc1S(=O)(=O)N1CCOCC1`, the outcome was inactive.
With `Cc1nnc(NC(=O)c2ccc(C)c(S(=O)(=O)N3CCOCC3)c2)s1` the entry was “inactive”; with `N#CC(=C1SC=CS1)c1nc(-c2ccccc2)cs1`, “inactive”.
The value for `CCOC(=O)C1CCN(Cc2cnc(Oc3ccc(OC)cc3)s2)CC1` was “inactive”; that for `CCOC(=O)C1CCN(c2ncnc3cc(OC)c(OC)cc23)CC1` was “inactive”.
Consider `CCOC(=O)CSc1nnc(-c2ccco2)n1C`, for which the compound was classed as inactive.
With `CSc1ncccc1C(=O)OCC(=O)N1CCOCC1` the entry was “inactive”.
With `CCN(CC)c1ccc(N=Cc2ccc(N(CC)CC)cc2O)cc1` the entry was “inactive”; with `CCOC(=O)C1C(=O)CC(C)(O)C(C(=O)OCC)C1c1cc(Br)ccc1OC` (stereo unspecified), “inactive”; with `COc1cccc(-c2nn3c(-c4ccccn4)nnc3s2)c1`, “inactive”.
The value for `O=C(CSc1nnc(-c2cccnc2)n1Cc1ccco1)c1ccc(Br)cc1` was “inactive”; that for `N#Cc1ccc(CSc2nnc(Cc3cccs3)n2Cc2ccco2)cc1` was “inactive”; that for `O=C(CCCCn1c(=O)[nH]c2ccsc2c1=O)NCc1cccnc1` was “inactive”.
For the compound `COC(=O)c1cc(=O)nc2sc(-c3ccc(F)cc3)nn12`, the result was inactive.
With `COc1c(OC(C)=O)ccc(/C=C/c2ccc3ccccc3n2)c1[N+](=O)[O-]` the entry was “inactive”; with `COC1=C(OC)C(=O)C(Sc2ccc3ccccc3c2)=CC1=O`, “inactive”.
With `CCNC(=O)NC(=O)COC(=O)CNC(=O)COc1ccccc1` the entry was “inactive”; with `CCOC(=O)CNc1nc(-c2ccncc2)nc2ccccc12`, “inactive”; with `Cc1ccc(NC(=O)C(=O)c2c(-c3ccccc3)cc3ccccn23)cc1S(=O)(=O)N1CCOCC1`, “inactive”.
The value for `O=C(C1CC(c2ccccc2O)=NO1)N1CCCCC1` (stereo unspecified) was “inactive”; that for `Oc1ccc(/C=N/N2CCCCC2)c(O)c1` was “inactive”; that for `Cc1ccc(NC2=NCCCCC2)cc1C` was “inactive”.
Take `Cc1ccc(C(C[N+](=O)[O-])Sc2ccc(N)cc2)cc1` (stereo unspecified): the call was inactive.
With `CCCCc1ccc(NC(=O)CC(C)(C)C)cc1`, the compound was called inactive.
`COC(=O)c1sccc1NC(=O)CC1C(=O)NCCN1C(=O)Nc1ccccc1` (stereo unspecified): the result was inactive.
The value for `COc1ccc(C2SCC(C(=O)NCc3ccc(F)cc3)N2C(C)=O)cc1` (stereo unspecified) was “inactive”; that for `O=C(Nc1ccc(F)c(Cl)c1)c1cccnc1` was “inactive”.
The value for `CC(C)Cc1cc(C(=O)Nc2cccc(O)c2)no1` was “inactive”; that for `O=C(NNC(=O)c1cccnc1)Nc1ccc([N+](=O)[O-])cc1` was “inactive”.
With `Cc1ccc(S(=O)(=O)C2(C(=O)Nc3cccc(F)c3)CC2)cc1` the entry was “inactive”; with `CN1CCN(C(CNC(=O)c2ccc(Br)o2)c2ccc(F)cc2)CC1` (stereo unspecified), “inactive”; with `CCOc1ccc(C2c3c(oc4ccccc4c3=O)C(=O)N2CCCN2CCOCC2)cc1` (stereo unspecified), “inactive”.
As for `COc1ccc(C(C(C(=O)c2cccs2)N2CCOCC2)N2CCOCC2)cc1OC` (stereo unspecified), the compound was called inactive.
With `CN(C(=O)c1ccc(OC2CCN(S(=O)(=O)N(C)C)CC2)cc1)C1CCCCC1` the entry was “inactive”; with `O=C(Nc1ccccc1)NC1CCN(CCCN2C(=O)c3ccccc3C2=O)CC1`, “inactive”; with `COc1ccc(NC(=O)Cc2ccc(Cl)cc2)cc1NC(=O)c1ccco1`, “inactive”.
The value for `Cc1cccc2nc(C(=O)Nc3cccc(C(=O)NC4CC4)c3)cn12` was “inactive”.
The value for `COc1ccc(N2CCN(CCNC(=O)Nc3ccc(Cl)cc3)CC2)cc1` was “inactive”; that for `Cc1cc2nc(C)n(CCCNC(=O)Nc3ccc(F)cc3)c2cc1C` was “inactive”.
For `CC(=O)c1cccc(NC(=O)NCCS(C)=O)c1` (stereo unspecified), the outcome was inactive.
With `Cc1ccc(NC(=O)Nc2ccc3c(c2)nc(C)n3C)cc1` the entry was “inactive”; with `Cc1ccc(NCc2nnc(SCC(=O)N(Cc3ccccc3)C(C)(C)C)o2)c(C)c1`, “inactive”.
With `CNC(=O)C(=O)N/N=C/c1cccnc1` the entry was “inactive”; with `O=C(CN(C(=O)c1cc2c(s1)CCC2)C1CCCC1)NCc1cccs1`, “inactive”.
With `CCCc1nc2ccccc2c(=O)n1NC(=O)c1c(O)c2cccc3c2n(c1=O)CCC3` the entry was “inactive”.
As for `COC(=O)Cc1cc(=O)[nH]c(/N=C(\N)Nc2ccc(C)cc2)n1`, the call was inactive.
The value for `O=C(N/N=C\c1ccc(Cl)cc1)C1=NOC2COC3(CCN(c4ccc([N+](=O)[O-])cc4)CC3)OCC12` (stereo unspecified) was “inactive”.
The value for `CCC(C)N1CC23C=CC(O2)C(C(=O)OC)C3C1=O` (stereo unspecified) was “inactive”.
The value for `COCC(=O)Nc1sc2c(c1C(=O)OC)C(C(=O)OC)CC2` (stereo unspecified) was “inactive”; that for `CCOC(=O)C1=C(Cc2ccc(Cl)cc2)C(=O)c2ccccc2C1=O` was “inactive”; that for `CCOC(=O)c1c2c(n(Cc3ccccc3)c1C)C(=O)C(=O)c1ccccc1-2` was “inactive”.
Regarding `O=C(Nc1ccccc1N1CCCCC1)c1ccccc1F`, the compound was classed as inactive.
Turning to `COc1c(F)c(F)c(C(=O)Nc2ccccc2N2CCN(C(C)=O)CC2)c(F)c1F`, the compound was classed as inactive.
For the compound `COc1ccc(S(=O)(=O)N(C(C)=O)c2ccc3oc(=O)sc3c2)cc1`, the compound was classed as inactive.
With `O=C1C(Cl)=C(Oc2ccccc2)C(=O)c2ccccc21` the entry was “inactive”; with `CC(OC(=O)c1cccc(O)c1)C(=O)N(C)Cc1ccccc1` (stereo unspecified), “inactive”; with `CC(=O)Nc1ccc(NC(=O)c2sc3nc4c(c(-c5ccc(C)cc5)c3c2N)CCC4)cc1`, “inactive”.
Regarding `CSc1ncccc1C(=O)NCc1nnc2ccccn12`, the call was inactive.
Turning to `O=C(Cn1c(NCCO)nc2ccccc21)NCC(F)(F)F`, the compound was called inactive.
With `O=C(CSc1nnc(CN2CCCCC2)n1-c1ccccc1)c1ccc2c(c1)OCO2` the entry was “inactive”; with `CC(NC(=O)c1ccco1)C(=O)N1CCc2ccccc2C1` (stereo unspecified), “inactive”; with `O=C(CN(C1CCCCC1)C1CCCCC1)N1CCc2ccccc2C1`, “inactive”.
